Assay results taken from PubChem BioAssay (Tox21).
Values joined by “and” are separate entries in the source; they are usually repeats but may differ in a detail not shown here. Equal values may be shown once. Inconclusive results are not listed. The source holds several records for some structures; these can differ, active in one and inactive in another. Active and inactive are the calls of the source. Unless noted, the call rests on the fitted dose curve; in most records, active means well fitted curve in the direction sought with a large enough effect in the repeat runs; inconclusive means weak or mixed curves; inactive means no such curve, though single readings can be large; an effect the other way counts as inactive or inconclusive.

What was measured:
[1] = qHTS assay to identify small molecule antagonists of the estrogen receptor alpha (ER-alpha) signaling pathway using the BG1 cell line in the presence of 0.1 nM 17-beta-estradiol - cell viability counter screen (AID 1259241); further: nearly all actives have a fitted effect of over 40% in size
Procedure, shortened: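 Following 5 days in phenol red-free medium with charcoal-stripped serum, VM7Luc4E2 cells received test compounds alongside 0.1 nM 17beta-estradiol (final) at 37C for 22 hr. Live cells were then quantified via protease-substrate fluorescence.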

[2] = qHTS assay to identify small molecule antagonists of the androgen receptor (AR) signaling pathway using the MDA cell line in the presence of 0.5 nM R1881 - cell viability counter screen (AID 1259242); further: nearly all actives have a fitted effect of over 45% in size; further: potency means the concentration at half of the fitted maximal effect
Procedure, shortened: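 Human breast carcinoma MDA-kb2 cells, cultured without CO2, receive compounds alongside 0.5 nM (final) R1881 agonist. After 16 hr at 37C, viability is taken as live-cell protease signal.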

[3] = qHTS assay to identify small molecule HDAC inhibitors (AID 1259364);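 further: wild-type HCT-116 cells with endogenous class I/II HDAC activity; top concentration of the series differs between compounds; nearly all actives have a fitted effect of over 45% in size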
Procedure, shortened: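 After a 2 hr compound incubation (37C, 5% CO2), HCT-116 cells seeded at 1,500/well the day before received HDAC-Glo reagent; signal read as luminescence after 30 min at room temperature.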

[4] = qHTS assay to identify small molecule HDAC inhibitors - cell viability counter screen (AID 1259365); further: series mostly up to about 92 µM; nearly all actives have a fitted effect of over 50% in size
Procedure, shortened: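 HCT-116 wild-type, overnight attachment; 2hr drug exposure, 37C; CellTiter-Glo luminescent ATP readout after 30min RT.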

[5] = qHTS assay to identify small molecule agonists of the sonic hedgehog signaling (Shh) pathway - cell viability counter screen (AID 1259366); further: nearly all actives have a fitted effect of over 50% in size
Procedure, shortened: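 Compounds in DMSO were pin-transferred onto 3T3 Gli1-Luc cells that had settled 4hr; plates then stood 24hr at 37C and 5% CO2. One hour before the end, CellTiter-Fluor was added and fluorescence recorded.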

[6] = qHTS assay to identify small molecule antagonists of the sonic hedgehog signaling (Shh) pathway - cell viability counter screen (AID 1259367); further: nearly all actives have a fitted effect of over 55% in size; further: potency means the concentration at half of the fitted maximal effect
Procedure, shortened: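 Cytotoxicity was assessed in parallel with Shh reporter activity by measuring live-cell protease fluorescence (CellTiter-Fluor) in NIH/3T3 cells stably carrying Gli1-Luc, treated with compound under conditioned medium stimulation for 23 hr plus 1 hr reagent incubation.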

[7] = qHTS assay to identify small molecule agonists of the sonic hedgehog signaling (Shh) pathway (AID 1259368; calls by dose curve;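 further: NIH/3T3-derived 3T3Gli1-Luc cells carrying a stable Gli1-driven firefly luciferase reporter; series mostly up to about 92 µM; nearly all actives have a fitted effect of over 15% in size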)
Procedure, shortened: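 Stable NIH/3T3 Gli1-Luc reporter clone; 24 hr cpd exposure after a 4 hr settling period; luminescence endpoint.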

[8] = target: Estrogen receptor beta (Homo sapiens) (UniProt Q92731); assay: qHTS assay to identify small molecule agonists of the estrogen receptor beta (ER-beta) signaling pathway (AID 1259377; active means well fitted activation curve with a large enough effect in the signal ratio in the repeat runs, not every such curve was filed as active; the % refers to the signal ratio; further: potency means the concentration at half of the fitted maximal effect)
Estrogen receptor beta (Homo sapiens), sequence (Q92731 whole entry, looked up): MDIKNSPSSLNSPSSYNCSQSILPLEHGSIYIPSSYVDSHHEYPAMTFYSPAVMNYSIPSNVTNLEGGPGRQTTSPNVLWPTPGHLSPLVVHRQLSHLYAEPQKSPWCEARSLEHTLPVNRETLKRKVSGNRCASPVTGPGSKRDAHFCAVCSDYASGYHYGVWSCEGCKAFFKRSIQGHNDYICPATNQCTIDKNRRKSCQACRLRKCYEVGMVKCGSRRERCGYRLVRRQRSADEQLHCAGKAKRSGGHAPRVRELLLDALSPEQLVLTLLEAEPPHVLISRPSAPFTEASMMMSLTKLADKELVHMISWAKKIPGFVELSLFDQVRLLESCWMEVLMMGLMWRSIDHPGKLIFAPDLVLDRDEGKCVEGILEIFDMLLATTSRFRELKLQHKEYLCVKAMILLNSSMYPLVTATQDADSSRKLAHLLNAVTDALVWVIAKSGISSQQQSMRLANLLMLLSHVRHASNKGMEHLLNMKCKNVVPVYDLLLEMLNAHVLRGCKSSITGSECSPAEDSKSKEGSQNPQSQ
Procedure, shortened: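 qHTS in ER-beta-UAS-bla HEK293T cells: 6 hr settling, then 16 hr compound at 37C, then LiveBLAzer substrate 2 h at RT before fluorescence reading.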

[9] = target: Estrogen receptor beta (Homo sapiens) (UniProt Q92731); assay: qHTS assay to identify small molecule antagonists of the estrogen receptor beta (ER-beta) signaling pathway (AID 1259378; active means well fitted inhibition curve with a large enough effect in the signal ratio in the repeat runs, not every such curve was filed as active; the % refers to the signal ratio; further: potency means the concentration at half of the fitted maximal effect)
Procedure, shortened: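 ER-beta-UAS-bla HEK293T (GripTite) cells in 2% charcoal-stripped FBS medium were preincubated 6 hr at 37C, dosed with compound, then stimulated with 1 nM E2 (final) for 16 hr; beta-lactamase reporter read by B/G FRET fluorescence after 2 hr substrate loading.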

[10] = qHTS assay to identify small molecule agonists of the androgen receptor (AR) signaling pathway in the presence of an antagonist - cell viability counter screen (AID 1259379); further: nearly all actives have a fitted effect of over 25% in size; further: potency means the concentration at half of the fitted maximal effect
Procedure, shortened: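 Counter screen for cell viability run in parallel with the AR agonist-mode luciferase assay. MDA-kb2 cells were co-treated with nilutamide (3.0uM final) and compounds, then incubated 16 hr at 37C, and CellTiter-Fluor fluorescence was measured.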

[11] = qHTS assay to identify small molecule agonists of the estrogen receptor beta (ER-beta) signaling pathway - cell viability counter screen (AID 1259380); further: nearly all actives have a fitted effect of over 30% in size; further: potency means the concentration at half of the fitted maximal effect
Procedure, shortened: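 In this qHTS counter screen, HEK293T cells carrying an ER-beta/UAS beta-lactamase reporter, grown in 2% charcoal-stripped FBS, received compound for 16 hr; ATP-based CellTiter-Glo luminescence was then read after 30 min at room temperature.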

[12] = qHTS assay to identify small molecule antagonists of the estrogen receptor beta (ER-beta) signaling pathway - cell viability counter screen (AID 1259382); further: nearly all actives have a fitted effect of over 55% in size; further: potency means the concentration at half of the fitted maximal effect
Procedure, shortened: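 HEK293T ER-beta-UAS-bla, 2% charcoal-stripped FBS; compounds + 1nM E2 16 hr 37C; CellTiter-Glo luminescence, 30 min RT.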

[13] = target: Estrogen receptor (Homo sapiens) (UniProt P03372); assay: qHTS assay to identify small molecule agonists of the estrogen receptor alpha (ER-alpha) signaling pathway in the presence of an antagonist (AID 1259383; calls by dose curve; further: top concentration of the series differs between compounds; nearly all actives have a fitted effect of over 15% in size)
Estrogen receptor (Homo sapiens), sequence (P03372 whole entry, looked up): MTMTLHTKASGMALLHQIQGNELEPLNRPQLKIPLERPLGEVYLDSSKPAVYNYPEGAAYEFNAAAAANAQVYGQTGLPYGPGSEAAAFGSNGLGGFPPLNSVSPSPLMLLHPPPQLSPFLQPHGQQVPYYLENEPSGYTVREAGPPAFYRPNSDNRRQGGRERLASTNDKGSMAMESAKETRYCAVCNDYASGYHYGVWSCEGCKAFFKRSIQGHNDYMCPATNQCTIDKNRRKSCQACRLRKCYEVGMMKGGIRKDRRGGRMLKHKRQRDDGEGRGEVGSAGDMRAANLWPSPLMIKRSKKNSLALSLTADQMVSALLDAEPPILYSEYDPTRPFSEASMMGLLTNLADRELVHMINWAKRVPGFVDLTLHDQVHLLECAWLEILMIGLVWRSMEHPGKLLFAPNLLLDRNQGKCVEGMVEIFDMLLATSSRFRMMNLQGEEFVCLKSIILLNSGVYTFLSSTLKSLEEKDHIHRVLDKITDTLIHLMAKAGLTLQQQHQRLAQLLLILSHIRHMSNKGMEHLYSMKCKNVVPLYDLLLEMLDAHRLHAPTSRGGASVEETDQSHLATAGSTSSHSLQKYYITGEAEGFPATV
Procedure, shortened: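 ER-alpha agonism measured under antagonist challenge: 10.0nM ICI-182,780 (final) plus compound, 15 concentrations, 22hr, VM7Luc4E2 ERE-luciferase cells. Read by luminescence.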

[14] = qHTS assay to identify small molecule agonists or antagonists of the thyroid stimulating hormone receptor (TSHR) signaling pathway - wild type cell line counter screen (AID 1259384; calls by dose curve)
Procedure, shortened: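 Wild-type HEK293 cells were plated 18 h at 37 C/5% CO2, pin-dosed with compound plus Ro20-1724 medium, held 30 min at room temperature, then given cAMP-d2 and anti-cAMP-cryptate; fluorescence was read after 1 h. Fifteen concentrations, triplicate.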

[15] = target: Thyrotropin receptor (Homo sapiens) (UniProt P16473); assay: qHTS assay to identify small molecule antagonists of the thyroid stimulating hormone receptor (TSHR) signaling pathway (AID 1259385; calls by dose curve; further: nearly all actives have a fitted effect of over 20% in size; further: potency means the concentration at half of the fitted maximal effect)
Thyrotropin receptor (Homo sapiens), sequence (P16473 whole entry, looked up): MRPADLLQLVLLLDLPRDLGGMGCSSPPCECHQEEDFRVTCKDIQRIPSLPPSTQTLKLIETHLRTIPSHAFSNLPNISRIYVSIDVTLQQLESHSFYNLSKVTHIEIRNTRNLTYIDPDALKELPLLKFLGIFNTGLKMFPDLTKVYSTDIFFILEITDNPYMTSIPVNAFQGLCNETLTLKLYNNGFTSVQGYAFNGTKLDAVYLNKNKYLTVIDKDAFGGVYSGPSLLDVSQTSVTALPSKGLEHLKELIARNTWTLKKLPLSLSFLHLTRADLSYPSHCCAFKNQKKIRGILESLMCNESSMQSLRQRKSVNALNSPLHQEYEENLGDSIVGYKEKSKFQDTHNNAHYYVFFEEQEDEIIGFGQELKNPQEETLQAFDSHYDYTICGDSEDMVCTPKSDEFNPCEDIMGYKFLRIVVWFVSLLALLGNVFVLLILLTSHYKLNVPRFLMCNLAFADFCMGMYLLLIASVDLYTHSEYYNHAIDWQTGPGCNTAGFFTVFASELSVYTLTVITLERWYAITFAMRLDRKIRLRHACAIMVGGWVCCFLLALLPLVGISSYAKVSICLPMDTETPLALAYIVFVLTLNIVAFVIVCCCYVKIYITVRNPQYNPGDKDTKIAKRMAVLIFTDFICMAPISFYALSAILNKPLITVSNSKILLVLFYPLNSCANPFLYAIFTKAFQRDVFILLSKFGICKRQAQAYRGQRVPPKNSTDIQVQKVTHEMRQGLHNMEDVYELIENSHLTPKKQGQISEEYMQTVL
Procedure, shortened: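 TSHR-HEK293 cells were plated and held 18 h at 37C/5% CO2, then given compound plus Ro20-1724 and stimulated with TSH at 1.5 ng/mL final. After 30 min at room temperature, cAMP was detected with cAMP-d2/anti-cAMP-cryptate (1 h) by fluorescence.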

[16] = qHTS assay to identify small molecule antagonists of the sonic hedgehog signaling (Shh) pathway (AID 1259369; calls by dose curve; further: nearly all actives have a fitted effect of over 45% in size; further: potency means the concentration at half of the fitted maximal effect)
Procedure, shortened: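 Gli1 transcriptional reporter (firefly Luc) in NIH/3T3 background, conditioned-medium activated. 24hr exposure, luminescence endpoint.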

[17] = target: Estrogen receptor (Homo sapiens) (UniProt P03372); assay: qHTS assay to identify small molecule antagonists of the estrogen receptor alpha (ER-alpha) signaling pathway using the BG1 cell line in the presence of 0.1 nM 17-beta-estradiol (AID 1259244); further: nearly all actives have a fitted effect of over 50% in size
Procedure, shortened: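 Seeding of stripped-serum-adapted VM7Luc4E2 cells, 24 h attachment, compound transfer, then 0.1 nM final 17beta-estradiol; after 22 h incubation, ONE-Glo reagent and luminescence reading.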

[18] = qHTS assay to identify small molecule phospholipidosis (PLD) inducers (AID 1259344; active means well fitted curve in the direction sought with a large enough effect; an effect the other way counts as inactive or inconclusive)
Procedure, shortened: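 Cells (HepG2, 900 per well) attach for 4 h, receive LipidTOX Red and compound together, incubate 24 h at 37 C, are fixed 30 min with paraformaldehyde/Hoechst, then imaged at one site per well.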
On the % scale 0 is the no-effect control and ±100 the full control effect.

CN(C)P(=O)(N(C)C)N(C)C
inactive: Potency [1] | Potency [2] | Potency [3] | Potency [4] | Potency [5] | Potency [6] | Potency [7] | Potency [8] | Potency [9] | Potency [10] | Potency [11] | Potency [12] | Potency [13] | Potency [14] | Potency [15]

OC(c1ccc(Cl)cc1)(c1cncnc1)c1ccccc1Cl (stereo not drawn)
active: Potency [9] 24.3 µM | Potency [11] 49.4 µM
24.8 µM (active) and inactive: Potency [10]
27.8 µM (active) and inactive: Potency [2]
62.2 µM (active) and inactive: Potency [12]
inactive: Potency [1] | Potency [3] | Potency [4] | Potency [5] | Potency [6] | Potency [7] | Potency [16] | Potency [8] | Potency [13]

COP(=O)(NC(C)=O)SC (stereo not drawn)
inactive: Potency [1] | Potency [2] | Potency [3] | Potency [4] | Potency [5] | Potency [7] | Potency [8] | Potency [9] | Potency [10] | Potency [11] | Potency [12]
27.3 µM (active) and inactive: Potency [16]
68.7 µM (active) and inactive: Potency [6]

COc1ccc(C=O)cc1OC
active: Potency [16] 24.6 µM
inactive: Potency [1] | Potency [2] | Potency [3] | Potency [4] | Potency [5] | Potency [6] | Potency [7] | Potency [8] | Potency [9] | Potency [10] | Potency [11] | Potency [12]

c1ccc(C2CO2)cc1 (stereo not drawn)
inactive: Potency [1] | Potency [2] | Potency [3] | Potency [4] | Potency [5] | Potency [6] | Potency [7] | Potency [16] | Potency [10] | Potency [11] | Potency [12] | Potency [14] | Potency [15]

CCOP(=S)(OCC)SCSC(C)(C)C
inactive: Potency [1] | Potency [2] | Potency [17] | Potency [3] | Potency [5] | Potency [6] | Potency [7] | Potency [16] | Potency [10] | Potency [11] | Potency [12]

C[C@]12CC[C@H]3[C@@H](CCC4=CC(=O)CC[C@@H]43)[C@@H]1CC[C@@H]2O
active: Potency [8] 540 nM and 4.22 µM
inactive: Potency [1] | Potency [2] | outcome [18] | Potency [3] | Potency [5] | Potency [6] | Potency [7] | Potency [10] | Potency [11] | Potency [12] | Potency [14] | Potency [15]

NC(=O)CN1CCCC1=O
inactive: Potency [1] | Potency [2] | outcome [18] | Potency [3] | Potency [4] | Potency [5] | Potency [6] | Potency [7] | Potency [8] | Potency [9] | Potency [10] | Potency [11] | Potency [12]

CC(C)CON=O
inactive: Potency [1] | Potency [2] | Potency [17] | Potency [3] | Potency [5] | Potency [6] | Potency [7] | Potency [16] | Potency [8] | Potency [9] | Potency [10] | Potency [11] | Potency [12] | Potency [13] | Potency [14] | Potency [15]

CCCCC(C#N)(Cn1cncn1)c1ccc(Cl)cc1 (stereo not drawn)
active: Potency [15] 60.9 µM and 54.5 µM
inactive: Potency [1] | Potency [2] | Potency [3] | Potency [4] | Potency [5] | Potency [6] | Potency [7] | Potency [16] | Potency [10] | Potency [12] | Potency [13] | Potency [14]

Clc1cccc(Cl)c1
inactive: Potency [1] | Potency [2] | Potency [3] | Potency [4] | Potency [5] | Potency [6] | Potency [7] | Potency [16] | Potency [8] | Potency [9] | Potency [10] | Potency [12] | Potency [14] | Potency [15]

COc1ccc(CO)cc1
inactive: Potency [1] | Potency [2] | Potency [3] | Potency [4] | Potency [5] | Potency [6] | Potency [7] | Potency [16] | Potency [8] | Potency [9] | Potency [10] | Potency [11] | Potency [12] | Potency [15]

C=C(C)C#N
inactive: Potency [1] | Potency [2] | Potency [17] | Potency [3] | Potency [5] | Potency [6] | Potency [7] | Potency [16] | Potency [8] | Potency [9] | Potency [10] | Potency [11] | Potency [12] | Potency [15]

O=C1Nc2ccc(Cl)cc2C(c2ccccc2)=NC1O (stereo not drawn)
inactive: Potency [1] | Potency [2] | outcome [18] | Potency [3] | Potency [5] | Potency [6] | Potency [7] | Potency [8] | Potency [9] | Potency [10] | Potency [11] | Potency [12] | Potency [14] | Potency [15]

ClC(Cl)(Cl)Br
inactive: Potency [1] | Potency [2] | Potency [3] | Potency [4] | Potency [5] | Potency [6] | Potency [7] | Potency [16] | Potency [8] | activity, negative = inhibition [9] -1.76% [at 19 µM] | Potency [10] | Potency [11] | Potency [12] | Potency [15]

COc1ccc(O)c(C(C)(C)C)c1
inactive: Potency [1] | Potency [2] | Potency [3] | Potency [4] | Potency [5] | Potency [6] | Potency [7] | Potency [16] | Potency [8] | Potency [9] | Potency [10] | Potency [11] | Potency [12] | Potency [14] | Potency [15]

CCCCOCCOC(C)=O
inactive: Potency [1] | Potency [2] | Potency [3] | Potency [4] | Potency [5] | Potency [6] | Potency [7] | Potency [16] | Potency [10] | Potency [11] | Potency [12] | Potency [13] | Potency [14] | Potency [15]
